Source: PubChem (National Center for Advancing Translational Sciences (NCATS))
Only some compounds are listed: those with a hit (about 3.3% of all), similar ones and a draw of the others.
Sm TGR block: qHTS Assay for the Inhibitors of Schistosoma Mansoni Peroxiredoxins; 360,000 compounds, 3% hits; Schistosoma mansoni thioredoxin glutathione reductase (TGR), Q962Y6; Potency, µM (series often up to 114 µM), actives largely listed as inhibitors; purified TGR, DTNB reduction, TNB absorbance 405 nm; further: nearly all actives have a fitted effect of over 60% in size
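First, TGR (20 nM dispensed) and NADPH were mixed with compound. Second, a 15 min room-temperature incubation followed. Third, further NADPH and then DTNB were added to start the reaction. Finally, TNB absorbance was monitored kinetically.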
AmpC detergent: qHTS Inhibitors of AmpC Beta-Lactamase (assay with detergent). P00811. AmpC hydrolysis of nitrocefin, absorbance 480 nm, 0.01% Triton. Potency, µM (series often up to 114 µM), most hits filed as inhibitors. 370,000 compounds, 0.041% hits. AID 485294, 2010; further: nearly all actives have a fitted effect of over 25% in size
Target sequence (P00811 whole entry, looked up): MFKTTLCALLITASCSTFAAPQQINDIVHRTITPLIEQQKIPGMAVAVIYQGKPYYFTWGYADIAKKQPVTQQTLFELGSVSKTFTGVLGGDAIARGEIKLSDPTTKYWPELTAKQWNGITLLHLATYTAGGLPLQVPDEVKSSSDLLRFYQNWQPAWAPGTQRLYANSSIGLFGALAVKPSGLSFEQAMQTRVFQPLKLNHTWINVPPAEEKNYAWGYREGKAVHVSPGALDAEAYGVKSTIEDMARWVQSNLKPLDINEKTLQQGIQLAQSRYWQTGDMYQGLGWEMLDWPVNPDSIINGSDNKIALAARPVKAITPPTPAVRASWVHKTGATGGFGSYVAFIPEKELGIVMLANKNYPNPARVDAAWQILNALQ
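AmpC (5.3 nM in the dispensed reagent) in 20 mM phosphate pH 7.0 with 0.01% (detergent screen) or 0.0001% Triton X-100 was preincubated with compounds for 15 min at room temperature. Nitrocefin was then added from an 800 uM solution, and hydrolysis was followed at 480 nm.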
TbPYK inhibitor: qHTS of Trypanosoma Brucei Inhibitors | pyruvate kinase (Trypanosoma brucei), Q57TT1 | TbPYK enzyme, Kinase-Glo Plus ATP luminescence, 45 min | Potency, µM (titrated, usually from 76.8 µM), hits mostly inhibitors | 410,000 compounds, 0.12% hits; further: nearly all actives have a fitted effect of over 50% in size
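Luminescence from Kinase-Glo Plus, added after a 45-minute room-temperature reaction, served as the end-point read-out. The enzyme and substrate were preincubated with compound before ADP (130 uM final) initiated turnover. Concentration-effect curves came from normalized qHTS data.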
SARS PLP yeast: qHTS of Yeast-based Assay for SARS-CoV PLP; AID 485353, 2010; Potency, µM (titrated, usually from 32.9 µM), most hits filed as activators; S. cerevisiae expressing SARS-CoV PLpro, growth rescue; 330,000 compounds, 0.19% hits; calls by dose curve; further: nearly all actives have a fitted effect of over 55% in size
AmpC no deterg: qHTS Inhibitors of AmpC Beta-Lactamase (assay without detergent); P00811; AmpC nitrocefin hydrolysis, absorbance 480 nm, 0.0001% Triton; Potency, µM (top dose mostly 57.1 µM), actives largely listed as inhibitors; 330,000 compounds, 0.52% hits; further: nearly all actives have a fitted effect of over 20% in size
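20 mM phosphate pH 7.0 + 0.01% (detergent screen) or 0.0001% Triton X-100; 5.3 nM AmpC reagent; cpd preinc 15 min RT; nitrocefin (800 uM stock) to start; A480 q20 s × 4 min; Activity was normalised to no-enzyme and no-compound control wells.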
RE007 growth inh: qHTS Assay for Inhibitors of the HIV-1 protein Vpr; S. pombe RE007 Vpr strain, BacTiter-Glo ATP luminescence, 24 h; Potency, µM (doses to about 92.2 µM), most hits filed as inhibitors; 360,000 compounds, 0.21% hits; active means well fitted falling curve with a large enough effect; inconclusive means small, poorly fitted or top-dose-only effect; inactive means no such curve, though single readings can be large or run the other way; further: nearly all actives have a fitted effect of over 50% in size
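Fission yeast strain RE007, carrying one chromosomally integrated HIV-1 vpr copy, was seeded at OD 0.01 in PMG+AL medium with 23 nL pinned compound. After 24 h at 30 °C and 99% humidity, viability was read by BacTiter-Glo luminescence.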
Hits are given with their value; [ ] = remark or other dose. Unless noted, the call rests on the fitted dose curve; in most records, active means well fitted curve in the direction sought with a large enough effect; inconclusive means small, poorly fitted or top-dose-only effect, or another doubt; inactive means no such curve, though single readings can be large; an effect the other way counts as inactive or inconclusive.

How did O=[N+]([O-])c1cc([N+](=O)[O-])c2oc(-c3ccccc3)c(Br)c2c1O do in these assays?
Sm TGR block: inactive; AmpC detergent: inactive; TbPYK inhibitor: inactive; SARS PLP yeast: inactive; AmpC no deterg: inactive; RE007 growth inh: 28µM

Results for O=C(O)C1C2C=CC(O2)C1C(=O)NCCCn1ccnc1 (stereo not given) ?
Sm TGR block: 50.1µM; AmpC detergent: inactive; SARS PLP yeast: inactive; AmpC no deterg: inactive

Results for Cc1cccc(NC(c2ccc(C)s2)c2ccc3ccc(C)nc3c2O)n1 (stereo not given) ?
Sm TGR block: 44.7µM; AmpC detergent: inconclusive; TbPYK inhibitor: inactive; SARS PLP yeast: inactive; AmpC no deterg: inactive; RE007 growth inh: inconclusive

What do the screens show for `CCOC(=O)c1c(C)[nH]c(C)c1S(=O)(=O)N(C)CC(=O)Nc1cc(Cl)ccc1OC`?
Sm TGR block: inactive; AmpC detergent: inactive; TbPYK inhibitor: inactive

What do the screens show for `CCOC(=O)c1ccccc1NC(=O)c1c(C)oc2ncnc(N3CCOCC3)c12`?
Sm TGR block: inactive; AmpC detergent: inactive; TbPYK inhibitor: inactive

How did Cn1c(=O)c(C(=O)COC(=O)c2cc(-c3ccco3)nc3ccccc23)c(N)n(Cc2ccccc2)c1=O do in these assays?
Sm TGR block: 3.2µM; AmpC detergent: inactive; SARS PLP yeast: inactive; AmpC no deterg: inactive

How did COc1ccc(CNC(=O)c2cc3cc(C)ccc3n2C)cc1 do in these assays?
Sm TGR block: inactive; AmpC detergent: inactive; TbPYK inhibitor: inactive

Results for COc1cc2c(cc1OC)C(COc1cc(C)cc(C)c1)N(C(=O)COc1ccccc1)CC2 (stereo not given) ?
Sm TGR block: inactive; AmpC detergent: inactive; TbPYK inhibitor: inactive

How did O=C(CCc1nnc2n(Cc3ccccc3Cl)c(=O)c3ccccc3n12)Nc1ccc(F)cc1 do in these assays?
Sm TGR block: inactive; AmpC detergent: inactive; TbPYK inhibitor: inactive

What do the screens show for `CC1(C)Cc2c(ccc3ccccc23)/C(=C/C#N)N1`?
Sm TGR block: 45µM; AmpC detergent: inactive; TbPYK inhibitor: inactive; SARS PLP yeast: inactive; AmpC no deterg: inactive; RE007 growth inh: inactive

Results for COc1ccc(C2CC(c3ccc(OC)cc3)n3nc(NC(=O)c4cccs4)nc3N2)cc1 (stereo not given) ?
Sm TGR block: inactive; AmpC detergent: inactive; TbPYK inhibitor: inactive; SARS PLP yeast: inactive; AmpC no deterg: inactive; RE007 growth inh: inactive

What do the screens show for `O=C(Nc1cnc(N2CCN(c3ccccc3)CC2)c(C(=O)O)c1)c1cccs1`?
Sm TGR block: inconclusive; AmpC detergent: inactive; TbPYK inhibitor: inactive

What do the screens show for `CSc1nnc(NC(=O)c2nc(S(=O)(=O)Cc3ccccc3)ncc2Cl)s1`?
Sm TGR block: 12.6µM; AmpC detergent: inactive; TbPYK inhibitor: inactive; SARS PLP yeast: inactive; AmpC no deterg: inactive; RE007 growth inh: inactive

Results for CSc1nnc(NC(=O)c2cc(=O)c3cc(C)c(C)cc3o2)s1 ?
Sm TGR block: inactive; AmpC detergent: inactive; TbPYK inhibitor: inactive

How did Cc1ccc(NC(=O)CSc2nnc(-c3cc4occc4n3C)n2-c2ccccc2C)c(C)c1 do in these assays?
Sm TGR block: inactive; AmpC detergent: inactive; TbPYK inhibitor: inactive

Results for COc1ccc(C[C@H]2c3cc(O)c(OC)cc3CC[N+]2(C)[O-])cc1O (stereo not given in full) ?
Sm TGR block: 18µM; AmpC detergent: inactive; TbPYK inhibitor: inactive; SARS PLP yeast: inactive; AmpC no deterg: inactive; RE007 growth inh: inactive

What do the screens show for `CC(C)Oc1ccc(CNC(=O)C2CCN(Cc3cc4ccccc4n3Cc3ccccc3)CC2)cc1`?
Sm TGR block: inactive; AmpC detergent: inactive; TbPYK inhibitor: inactive

What do the screens show for `N[C@@H](Cc1cc(I)c(O)c(I)c1)C(=O)O`?
Sm TGR block: inactive; AmpC detergent: inactive; TbPYK inhibitor: inactive; SARS PLP yeast: inactive; AmpC no deterg: inactive; RE007 growth inh: inactive[18.4 µM]

How did Cc1cccc(C(CC(=O)N2CCCCC2)c2ccccc2)c1O (stereo not given) do in these assays?
Sm TGR block: 28µM; AmpC detergent: inactive; TbPYK inhibitor: inactive; SARS PLP yeast: inactive; AmpC no deterg: inactive; RE007 growth inh: inactive

How did N#C/C(=C(/O)CCl)c1nc2c(s1)CCc1ccccc1-2 do in these assays?
Sm TGR block: 7.9µM; AmpC detergent: inactive; TbPYK inhibitor: inactive; SARS PLP yeast: inactive; AmpC no deterg: inactive; RE007 growth inh: inactive

What do the screens show for `O=C1C2=C(Nc3ccccc3SC2c2ccccc2C(F)(F)F)c2ccccc21` (stereo not given)?
Sm TGR block: inactive; AmpC detergent: inactive; TbPYK inhibitor: inactive

Results for O=C(CCl)Nc1cn(-c2ccccc2)nc1-c1ccccc1 ?
Sm TGR block: 17.8µM; AmpC detergent: inactive; TbPYK inhibitor: inactive; SARS PLP yeast: inactive; AmpC no deterg: inactive; RE007 growth inh: inactive

What do the screens show for `Cc1ccc(Nc2cc(C)c(C#N)c3nc4ccccc4n23)cc1Cl`?
Sm TGR block: inactive; AmpC detergent: inactive; TbPYK inhibitor: inactive

How did Cc1cc(=O)oc2cc(OCC(=O)N3CCCC(C)C3)ccc12 (stereo not given) do in these assays?
Sm TGR block: inactive; AmpC detergent: inactive; TbPYK inhibitor: inactive; SARS PLP yeast: inactive; AmpC no deterg: inactive; RE007 growth inh: inactive

How did Cc1ccc(-c2nc(CS(=O)(=O)CC(=O)N3CC(C)CC(C)C3)c(C)o2)cc1 (stereo not given) do in these assays?
Sm TGR block: 2.24µM; AmpC detergent: inactive; TbPYK inhibitor: inactive; SARS PLP yeast: inactive; AmpC no deterg: 39.8µM; RE007 growth inh: inactive

How did Cc1ccc(S(=O)(=O)O/N=C2\CCCc3ccccc32)cc1 do in these assays?
Sm TGR block: inactive; AmpC detergent: inactive; TbPYK inhibitor: inactive; SARS PLP yeast: inactive; AmpC no deterg: inactive; RE007 growth inh: inactive

How did CCCCOc1ccc(C(=O)CCN2CCOCC2)cc1 do in these assays?
Sm TGR block: 2µM; AmpC detergent: inactive; TbPYK inhibitor: inactive; SARS PLP yeast: inactive; AmpC no deterg: inactive; RE007 growth inh: inconclusive

Results for Cc1c(Cl)cccc1NC(=O)CCCn1nc(C)c2sc3ccccc3c2c1=O ?
Sm TGR block: inactive; AmpC detergent: inactive; TbPYK inhibitor: inactive

How did CCC(C)(C)OC(=O)N[C@@H](Cc1c[nH]c2ccccc12)C(=O)N[C@@H](CCSC)C(=O)N[C@@H](CC(=O)O)C(=O)N[C@@H](Cc1ccccc1)C(N)=O do in these assays?
TbPYK inhibitor: inactive

How did O=C(NC(=S)Nc1ccccc1Cl)C1CC1 do in these assays?
Sm TGR block: 45µM; AmpC detergent: inactive; TbPYK inhibitor: inactive; SARS PLP yeast: inactive; AmpC no deterg: inactive; RE007 growth inh: inactive

Results for Cc1cc(C)c(NC(=O)/C(=C/c2ccco2)c2ccccc2)c(C)c1 ?
Sm TGR block: 25µM; AmpC detergent: inactive; TbPYK inhibitor: inactive; SARS PLP yeast: inactive; AmpC no deterg: inactive; RE007 growth inh: inactive

Results for O=C(NCc1ccc2c(c1)OCO2)c1ccncc1 ?
Sm TGR block: inactive[11.4 µM]; AmpC detergent: inactive; TbPYK inhibitor: inactive; SARS PLP yeast: 16µM; AmpC no deterg: inactive; RE007 growth inh: inactive
